Laboratory results taken from PubChem BioAssay (NCI).
Values joined by “and” are separate entries in the source; they are usually repeats but may differ in a detail not shown here. Equal values may be shown once. About 83,000 compounds went through this panel and 20% of them were active in at least one assay; those are over-represented in the sample as a whole.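 Note: values are percent growth. 100 is the growth of untreated cells, values between 100 and 0 indicate rising inhibition; between -100 and 0 indicates cell death.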 Active and inactive are the calls of the source. How the source made its calls: active means growth percent below 10; inactive means the rest.

Legend:
Test in all cases: NCI-60 one-dose screen, 48 h (100 = growth as untreated, 0 = no growth, -100 = all killed)
Conditions in all cases: 10 µM unless noted
T-47D breast = test system: T-47D breast
BT-549 breast = test system: BT-549 breast
MDA-MB-435 melanoma = test system: MDA-MB-435 melanoma
SW-620 colon = test system: SW-620 colon
MCF7 breast = test system: MCF7 breast
HCT-116 colon = test system: HCT-116 colon
HCC-2998 colon = test system: HCC-2998 colon
KM12 colon = test system: KM12 colon

| SMILES | growth (T-47D breast) | growth (BT-549 breast) | growth (MDA-MB-435 melanoma) | growth (SW-620 colon) | growth (MCF7 breast) | growth (HCT-116 colon) | growth (HCC-2998 colon) | growth (KM12 colon) |
| --- | --- | --- | --- | --- | --- | --- | --- | --- |
| O=c1c2cc(-c3ccc(F)cc3F)ccc2n(O)c(=O)n1-c1cccc(C(F)(F)F)c1 | -15.9% (active) | -3.54% (active) | 1.71% (active) | 16.3% (inactive) | 1.33% (active) | 1.93% (active) | 9.79% (active) | 7.94% (active) |
| Brc1cccc(-c2cc(-c3ccc4c(c3)OC=CO4)[nH]n2)c1 | 44.3% (inactive) | 63.8% (inactive) | -25.2% (active) | 31.5% (inactive) | 10.1% (inactive) | 23.3% (inactive) | 59.8% (inactive) | 38.1% (inactive) |
| COc1ccc(NC2=C(Br)C(=O)C(C)=C(C)C2=O)cc1OC | -8.45% (active) | 112% (inactive) | 102% (inactive) | 107% (inactive) | 72.1% (inactive) | 90.7% (inactive) | 102% (inactive) | 59.2% (inactive) |
| CSc1ccc(C(=NNS(=O)(=O)c2ccc(C)cc2)c2ccc(Cl)cc2)cc1 | 89.7% (inactive) | 118% (inactive) | 106% (inactive) | 102% (inactive) | 88.2% (inactive) | 98.2% (inactive) | 103% (inactive) | 97.1% (inactive) |
| COc1cc(-c2nc(-c3ccccc3)[nH]c2-c2ccnc(NCCCNS(=O)(=O)c3ccc(C)cc3)n2)ccc1F | 57.3% (inactive) | 119% (inactive) | 68.5% (inactive) | 108% (inactive) | 65.4% (inactive) | 72.3% (inactive) | 153% (inactive) | 90.1% (inactive) |
| COc1ccc2c(c1)C=CC1(O2)Oc2ccc(OC)cc2C=C1C (stereo not drawn) | 45% (inactive) | 26.5% (inactive) | -35.3% (active) | 29.8% (inactive) | 12.1% (inactive) | 12.4% (inactive) | 24.1% (inactive) | 27.9% (inactive) |
| Cc1cc(Br)ccc1-n1cc(C#N)c(N)c1C(=O)c1ccc(Br)cc1 | 101% (inactive) | 89.8% (inactive) | 100% (inactive) | 117% (inactive) | 95.2% (inactive) | 88.6% (inactive) | 110% (inactive) | 107% (inactive) |
| CC1(C)CC[C@]23CC[C@]4(C)[C@H](CC[C@@H]5[C@@]6(C)CC[C@H](N)C(C)(C)[C@@H]6CC[C@]54C)[C@H]2[C@H]1OC3 | 88.1% (inactive) | 88.9% (inactive) | 90.6% (inactive) | -44.3% (active) | -8.5% (active) | -82.7% (active) | -15.9% (active) | 18% (inactive) |
| Cc1ccc(OCc2occc2C(=O)N2CCOCC2)cc1 | 93.1% (inactive) | 117% (inactive) | 100% (inactive) | 102% (inactive) | 85.6% (inactive) | 105% (inactive) | 103% (inactive) | 107% (inactive) |
| CC(=O)c1c([Si](C)(C)C)c2cc(C#N)ccn2c1C(=O)c1ccc(Br)cc1 | 73.8% (inactive) | 97.5% (inactive) | 92.5% (inactive) | 87.2% (inactive) | 82.5% (inactive) | 56% (inactive) | 89.9% (inactive) | 88.3% (inactive) |
| COc1cc2oc(-c3cccc(NC(=O)c4cccc([N+](=O)[O-])c4)c3)cc(=O)c2c(OC)c1OC | 54.3% (inactive) | 59.8% (inactive) | 53.3% (inactive) | 70.9% (inactive) | 42.9% (inactive) | 33.5% (inactive) | 93.6% (inactive) | 76.4% (inactive) |
| C=C(C)[C@@H]1CC[C@]2(COCCCNCCCN)CC[C@]3(C)[C@H](CC[C@@H]4[C@@]5(C)CC[C@H](O)C(C)(C)[C@@H]5CC[C@]43C)[C@@H]12 | -53.3% (active) | -77.4% (active) | -95.8% (active) | -68.1% (active) | -75.4% (active) | -86.5% (active) | -71.5% (active) | -65.4% (active) |
| Cc1csc(/N=C(N)/N=C(\N)c2cccc(Br)c2)n1 | 74.3% (inactive) | 92.6% (inactive) | 46.2% (inactive) | 84.4% (inactive) | 73.3% (inactive) | 88.8% (inactive) | 97% (inactive) | 73.2% (inactive) |
| CNC(=O)c1cc(Oc2ccc3c(c2)sc2nc(-c4ccc(N(C)C)cc4)cn23)ccn1 | 45.2% (inactive) | 36.5% (inactive) | -37.8% (active) | 27.9% (inactive) | 11.2% (inactive) | 8.11% (active) | 0.825% (active) | 23.2% (inactive) |
| O=C(COc1ccc(/C=C2\C(=O)Nc3ccc(Cl)cc32)cc1)Nc1ccc(Cl)cc1 | 68.8% (inactive) | 70.2% (inactive) | 55.6% (inactive) | 45.5% (inactive) | 56.3% (inactive) | 15.9% (inactive) | 89% (inactive) | 43.2% (inactive) |
| C/C(=N/N)c1nnn(-c2ccc(Br)cc2)c1C | 102% (inactive) | 102% (inactive) | 102% (inactive) | 105% (inactive) | 77.6% (inactive) | 103% (inactive) | 107% (inactive) | 99.4% (inactive) |

| SMILES | growth (T-47D breast) | growth (BT-549 breast) | growth (MDA-MB-435 melanoma) | growth (SW-620 colon) | growth (MCF7 breast) | growth (HCT-116 colon) | growth (HCC-2998 colon) | growth (KM12 colon) |
| --- | --- | --- | --- | --- | --- | --- | --- | --- |
| COC(=O)N1CCN(CCNCc2ccc(NC(=O)c3ccc(C)c(C#Cc4cnc5cccnn45)c3)cc2C(F)(F)F)CC1 | 34% (inactive) | 24.1% (inactive) | -21.8% (active) | 14.6% (inactive) | -6.54% (active) | 4.9% (active) | 14.4% (inactive) | 4.91% (active) |
| CCOC(=O)c1c(NCC(=O)Nc2cccc([N+](=O)[O-])c2)sc(C(C)=O)c1C | 34.6% (inactive) | -40.7% (active) | -26% (active) | 3.65% (active) | -9.04% (active) | -14.3% (active) | -62.3% (active) | -7.12% (active) |
| CCc1cc2c(cc1Cl)nc1c(=O)[nH]c(=O)nc-1n2CCOCC(C)(C)C | 80.7% (inactive) | 95% (inactive) | 33.5% (inactive) | 89.5% (inactive) | 58.2% (inactive) | 73.3% (inactive) | 84.1% (inactive) | 76.5% (inactive) |
| C#CCOc1ccc(-c2csc(NC(=O)C=C)n2)cc1NS(=O)(=O)c1cccc2c(N(C)C)cccc12 | 60.7% (inactive) | 58.6% (inactive) | 14.7% (inactive) | 10.3% (inactive) | 4.46% (active) | -72.2% (active) | 78.4% (inactive) | 63.1% (inactive) |
| COc1cc(-c2nc(-c3ccccc3)[nH]c2-c2ccnc(NCCCNS(=O)(=O)c3ccc(C(F)(F)F)cc3)n2)ccc1Cl | 44.2% (inactive) and 21.1% (inactive) | 44.7% (inactive) and 67.2% (inactive) | 29.4% (inactive) and 27.5% (inactive) | 46.8% (inactive) and 55.9% (inactive) | 9.62% (active) and 18.3% (inactive) | 16.3% (inactive) and 17.4% (inactive) | 48.5% (inactive) and 51% (inactive) | 25% (inactive) and 32.5% (inactive) |
| COC(=O)c1ccc(NC2=C(Cl)C(=O)C(C)=C(C)C2=O)cc1 | -25.9% (active) | 77.5% (inactive) | 7.22% (active) | 35.5% (inactive) | 35.9% (inactive) | 32.4% (inactive) | 71.1% (inactive) | 6.69% (active) |
| COC(=O)CNC(=O)c1cccc(-c2cc(=O)c3c(OC)c(OC)c(OC)cc3o2)c1 | 107% (inactive) | 102% (inactive) | 107% (inactive) | 100% (inactive) | 89.2% (inactive) | 101% (inactive) | 100% (inactive) | 103% (inactive) |
| CN1CCN(c2ccc(Nc3nc(NCCNC(=O)c4ccc(F)cc4)c4sccc4n3)cc2)CC1 | 18.2% (inactive) | 56.1% (inactive) | 46.9% (inactive) | 75.2% (inactive) | 41% (inactive) | 22% (inactive) | 70.4% (inactive) | 65.4% (inactive) |
| O=C1[C@H]2Cc3c([nH]c4ccccc34)[C@H](c3ccc(Br)cc3)N2C(=O)CN1C1CCN(CC2CCCCC2)CC1 | 97.9% (inactive) | 96.5% (inactive) | 85.1% (inactive) | 79.7% (inactive) | 25.8% (inactive) | 18% (inactive) | 67.8% (inactive) | 77% (inactive) |
| O=C(CSc1nnc(-c2cccs2)n1-c1ccccc1)Nc1ccccc1 | 78.4% (inactive) | 85.5% (inactive) | 57.9% (inactive) | 87.2% (inactive) | 80.3% (inactive) | 75.4% (inactive) | 111% (inactive) | 84.8% (inactive) |
| CN(C)c1ccc(/C=N/Nc2nc(N/N=C/c3ccc(N(C)C)cc3)nc(N3CCCCC3)n2)cc1 | 46% (inactive) | 111% (inactive) | 60.4% (inactive) | 64.2% (inactive) | 31.1% (inactive) | 14.9% (inactive) | 103% (inactive) | 93% (inactive) |
| O=C(COc1ccc(/C=C2\C(=O)Nc3cc(Cl)ccc32)cc1)Nc1ccc(Cl)cc1 | 68% (inactive) | 70.3% (inactive) | 51.2% (inactive) | 55.3% (inactive) | 47.1% (inactive) | 54.8% (inactive) | 96.1% (inactive) | 36.4% (inactive) |
| CCN(CC)CCOc1ccc(C(=C(c2ccccc2)C2CCCC2)c2ccc(OCCN(CC)CC)cc2)cc1 | 18.8% (inactive) | -18.6% (active) | -10% (active) | 33.5% (inactive) | -57.3% (active) | 13.3% (inactive) | -62.3% (active) | -7.22% (active) |
| O=C1Nc2ccccc2/C1=N\c1nnc(-c2ccccc2)o1 | 77.9% (inactive) | 105% (inactive) | 102% (inactive) | 95.3% (inactive) | 66.3% (inactive) | 103% (inactive) | 111% (inactive) | 96.7% (inactive) |
| O=C(/C=C/c1cc(Cl)ccc1Cl)Nc1ncc(Cc2ccc(Cl)cc2)s1 | 63.8% (inactive) | -46.5% (active) | -37% (active) | 20.8% (inactive) | 16.2% (inactive) | 2.67% (active) | 13.3% (inactive) | 13.1% (inactive) |
